# From PubChem BioAssay AID720723 (Molecular Libraries Program, Specialized Chemistry Center, …, 2013)
# Activity calls are given as the source filed them. No cut-off is given here; in the data, nearly all actives have IC50 up to about 87 µM.
# Experiment: rhodamine 123 fluorescence quenching, dose response, artefact control for mitochondrial permeability transition pore inhibitor project, biochemical, dry powder samples (AID 720723)
# Conditions: Rhodamine 123 fluorescence quenching counterscreen, cell-free
row,Compound,IC50
1,CCOC(=O)N1CCN(S(=O)(=O)c2ccc(C(=O)N(CCCN(C)C)c3nc4c(C)c(C)ccc4s3)cc2)CC1,56.8 µM (active)
2,COCCCNCCCOc1ccc(Cl)cc1C(C)(C)C,42.3 µM (active)
3,COc1ccc(Cl)cc1C(=O)Nc1ccc(CN2CCCCC2)cc1,85.9 µM (active)
4,CN1CCC[C@@H]1CCO[C@](C)(c1ccccc1)c1ccc(Cl)cc1,27.5 µM (active)
5,CC1CCCN(CCC(=O)c2ccc(Br)cc2)C1 (stereo not given),85.8 µM (active)
6,CC(C)(C)c1ccccc1OCCCCCNCCO,42.8 µM (active)
7,COc1ccc(C)c2sc(N(CCCN(C)C)C(=O)CS(=O)(=O)c3ccc(F)cc3)nc12,87.8 µM (active)
8,CCN(CC)c1ccc(NC(=O)c2cc(Cl)ccc2OC)cc1,41.2 µM (active)
9,CCN(CC)CCCN=Cc1c(O)n(Cc2ccccc2)c(=O)c2ccccc12,> 100 µM (inactive)
10,Cc1cc(C)c2nc(N(CCCN(C)C)C(=O)C3=COCCO3)sc2c1,> 101 µM (inactive)
11,N#Cc1c(NCCN)nc(-c2ccco2)c2c1CCCC2,82.5 µM (active)
12,COc1ccc(-n2cc(CNC3CCN(C)CC3)c(-c3cccc(F)c3)n2)cc1,> 100 µM (inactive)
13,C=CCNCCOCCOc1ccc(Cl)cc1C(C)(C)C,21.9 µM (active)
14,Cc1ccc2nc(N(CCN(C)C)C(=O)/C=C/c3cccs3)sc2c1,> 100 µM (inactive)
15,COc1cc(NC(=O)c2cc(-c3cccc(O)c3)on2)cc(OC)c1OC,> 100 µM (inactive)
16,COC(=O)c1c(NC(=O)C2CCCCC2)sc2c1CC(C)(C)NC2(C)C,48.1 µM (active)
17,C=CCNCCOc1ccc(C(C)(C)c2ccccc2)cc1,41.6 µM (active)
18,Cc1ccc2nc(N(CCCN(C)C)C(=O)CCc3ccccc3)sc2c1,34.1 µM (active)
19,CN(C)CCCN1c2ccccc2Sc2ccc(Cl)cc21,> 100 µM (inactive)
20,N=c1sccn1CC(=O)Nc1cccc(Oc2ccccc2)c1,54.4 µM (active)
21,CNCCC=C1c2ccccc2CCc2ccccc21,> 100 µM (inactive)
22,Cc1cc(C)c2nc(N(CCCN(C)C)C(=O)c3ccc(S(=O)(=O)N4CCCCCC4)cc3)sc2c1,20.9 µM (active)
23,C=CCNCCCOc1ccc(C)cc1Br,69.6 µM (active)
24,O=C(CC1NCCc2ccccc21)Nc1ccc(Cl)cc1 (stereo not given),82.4 µM (active)
25,COc1cc(CNCCO)cc(Cl)c1OCc1ccccc1Cl,31.5 µM (active)
